From PubChem BioAssay (NCATS)
Inconclusive results are not listed. Where a call stands in place of a potency, no number is given. Active and inactive are the calls of the source. Calls follow the shape of the dose curve; as a rule, active = well fitted curve in the direction sought with a large enough effect; inconclusive = small, poorly fitted or top-dose-only effect, or another doubt; inactive = no such curve, though single readings can be large; an effect the other way counts as inactive or inconclusive.

Columns and labels:
[1] = qHTS for differential inhibitors of proliferation of Plasmodium falciparum line D10 (AID 1877); conditions: series mostly up to 28.7 µM;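 also: parasites grown with compound for 72 h before DNA staining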; also: potency is read from the fitted curve at half-maximal effect
[2] = qHTS for differential inhibitors of proliferation of Plasmodium falciparum line Dd2 (AID 1882); conditions: Potency: Plasmodium falciparum Dd2 proliferation inhibition; series mostly up to 28.7 µM; also: nearly all actives have a fitted effect of over 65% in size; also: potency is read from the fitted curve at half-maximal effect
Method in brief: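 Dd2-infected erythrocytes (0.3% parasitemia, 2.5% hematocrit final) incubated with compound 72 h at 37 C, 5% CO2; lysed with saponin/Triton buffer containing SYBR Green I, incubated overnight in the dark, then read by fluorescence (485/535 nm). Normalized to 0.29 uM artemisinin and DMSO.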

[3] = qHTS for differential inhibitors of proliferation of Plasmodium falciparum line W2 (AID 1883); conditions: Potency: Plasmodium falciparum W2 proliferation inhibition; series mostly up to 28.7 µM;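 also: parasites grown with compound for 72 h before lysis and staining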; also: potency is read from the fitted curve at half-maximal effect
[4] = qHTS for differential inhibitors of proliferation of Plasmodium falciparum line HB3 (AID 1886); conditions: Potency: Plasmodium falciparum HB3 proliferation inhibition; series mostly up to 28.7 µM;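 also: parasites grown with compound for 72 h before SYBR Green readout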; also: potency is read from the fitted curve at half-maximal effect
[5] = biological target: RecQ-like DNA helicase BLM (Homo sapiens) (UniProt P54132); assay: qHTS Validation Assay for Inhibitors of Bloom's syndrome helicase (BLM) (AID 2364); conditions: BLM helicase DNA unwinding, fluorescence, in vitro; series mostly up to 57.1 µM; also: potency is read from the fitted curve at half-maximal effect
Chain of RecQ-like DNA helicase BLM (Homo sapiens) (P54132 whole entry, looked up): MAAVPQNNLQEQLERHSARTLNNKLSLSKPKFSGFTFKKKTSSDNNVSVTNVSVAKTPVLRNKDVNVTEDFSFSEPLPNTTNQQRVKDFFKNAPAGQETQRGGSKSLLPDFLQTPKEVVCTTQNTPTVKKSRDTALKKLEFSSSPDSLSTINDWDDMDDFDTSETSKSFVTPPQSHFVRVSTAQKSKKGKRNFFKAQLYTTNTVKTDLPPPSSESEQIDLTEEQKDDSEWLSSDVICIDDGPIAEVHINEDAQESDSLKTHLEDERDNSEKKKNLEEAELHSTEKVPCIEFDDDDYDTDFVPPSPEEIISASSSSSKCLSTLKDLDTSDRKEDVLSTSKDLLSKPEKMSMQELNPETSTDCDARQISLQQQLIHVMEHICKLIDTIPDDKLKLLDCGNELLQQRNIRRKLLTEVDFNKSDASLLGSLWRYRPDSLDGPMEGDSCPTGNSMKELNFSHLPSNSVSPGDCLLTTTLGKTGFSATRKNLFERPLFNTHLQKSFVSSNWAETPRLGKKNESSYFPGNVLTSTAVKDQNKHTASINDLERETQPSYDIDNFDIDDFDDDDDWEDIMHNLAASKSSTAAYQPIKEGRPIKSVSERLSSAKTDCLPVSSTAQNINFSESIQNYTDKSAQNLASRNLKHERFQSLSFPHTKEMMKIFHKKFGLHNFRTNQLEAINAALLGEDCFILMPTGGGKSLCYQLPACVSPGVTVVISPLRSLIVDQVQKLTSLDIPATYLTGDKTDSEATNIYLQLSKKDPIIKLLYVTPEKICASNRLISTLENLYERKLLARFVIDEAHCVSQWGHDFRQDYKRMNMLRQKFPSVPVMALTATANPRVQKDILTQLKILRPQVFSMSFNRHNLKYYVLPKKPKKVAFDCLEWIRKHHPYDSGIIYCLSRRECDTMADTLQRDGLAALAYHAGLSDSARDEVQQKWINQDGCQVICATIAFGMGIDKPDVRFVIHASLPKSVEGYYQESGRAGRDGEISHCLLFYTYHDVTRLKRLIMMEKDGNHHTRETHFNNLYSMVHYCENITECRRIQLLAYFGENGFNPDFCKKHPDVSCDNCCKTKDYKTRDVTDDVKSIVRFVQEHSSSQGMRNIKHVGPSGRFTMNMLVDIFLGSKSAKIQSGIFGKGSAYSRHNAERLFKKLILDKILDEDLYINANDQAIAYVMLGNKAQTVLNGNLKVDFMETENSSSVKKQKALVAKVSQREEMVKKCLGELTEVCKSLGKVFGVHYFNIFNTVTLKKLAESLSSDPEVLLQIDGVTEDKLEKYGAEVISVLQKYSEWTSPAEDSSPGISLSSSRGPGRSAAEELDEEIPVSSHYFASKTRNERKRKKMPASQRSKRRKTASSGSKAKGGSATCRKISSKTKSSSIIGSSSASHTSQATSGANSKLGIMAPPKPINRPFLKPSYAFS
Method in brief: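 50 nM BLM preincubated 15 min at room temperature with compound in pH 8.0 Tris buffer containing 2.5 ug/ml poly(dI-dC); started with 200 nM TAMRA/BHQ-2 forked duplex and 2 mM ATP (final). Unwinding read as TAMRA fluorescence increase, two reads 2 h apart.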

[6] = biological target: Ferritin light chain (Equus caballus) (UniProt P02791); assay: qHTS Validation Assay for Identification of Novel General Anesthetics (AID 2323); conditions: horse apoferritin, anesthetic-site fluorescent probe displacement; series mostly up to 76.9 µM
Chain of Ferritin light chain (Equus caballus) (P02791 2-175 limits assumed): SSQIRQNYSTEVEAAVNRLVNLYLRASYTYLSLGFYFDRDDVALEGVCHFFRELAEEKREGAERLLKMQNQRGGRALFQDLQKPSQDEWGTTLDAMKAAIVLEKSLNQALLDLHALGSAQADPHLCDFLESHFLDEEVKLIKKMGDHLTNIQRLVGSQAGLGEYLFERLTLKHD
Method in brief: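 Apoferritin from horse spleen (10 uM) was mixed with 1-aminoanthracene at 50% saturation in PBS, then compounds were added. After 10 min at room temperature, fluorescence was read (ex 380 nm, em 535 nm) and normalized to free-probe and complex controls.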

[7] = biological target: ATP-dependent DNA helicase Q1 (Homo sapiens) (UniProt P46063); assay: qHTS Validation Assay for Inhibitors of RecQ-Like Dna Helicase 1 (RECQ1) (AID 2353); conditions: recombinant RECQ1 helicase DNA unwinding assay; series mostly up to 25.6 µM; also: potency is read from the fitted curve at half-maximal effect
Chain of ATP-dependent DNA helicase Q1 (Homo sapiens) (P46063 whole entry, looked up): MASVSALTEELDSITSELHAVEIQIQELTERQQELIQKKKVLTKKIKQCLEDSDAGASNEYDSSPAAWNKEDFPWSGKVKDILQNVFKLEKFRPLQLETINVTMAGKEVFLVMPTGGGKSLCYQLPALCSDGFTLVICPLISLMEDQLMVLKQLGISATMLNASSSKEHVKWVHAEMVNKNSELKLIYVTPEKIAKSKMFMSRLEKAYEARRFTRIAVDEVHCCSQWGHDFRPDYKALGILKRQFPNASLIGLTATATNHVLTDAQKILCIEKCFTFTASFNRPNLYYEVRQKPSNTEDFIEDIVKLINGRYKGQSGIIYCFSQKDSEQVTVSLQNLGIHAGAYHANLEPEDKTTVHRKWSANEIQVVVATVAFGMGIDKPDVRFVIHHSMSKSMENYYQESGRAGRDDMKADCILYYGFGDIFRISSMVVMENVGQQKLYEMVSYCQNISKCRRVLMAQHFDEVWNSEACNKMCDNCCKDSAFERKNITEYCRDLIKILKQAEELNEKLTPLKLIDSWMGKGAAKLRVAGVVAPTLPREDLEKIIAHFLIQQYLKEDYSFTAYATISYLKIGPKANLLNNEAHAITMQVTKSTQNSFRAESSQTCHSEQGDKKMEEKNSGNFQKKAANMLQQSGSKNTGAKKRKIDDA
Method in brief: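 50 nM RECQ1T1 preincubated 15 min with compound in Tris pH 8.0 buffer with MgCl2, DTT, Tween-20 and 2.5 ug/ml poly(dI-dC); started with 200 nM TAMRA/BHQ-2 forked duplex and 2 mM ATP. Unwinding read as fluorescence (525/598 nm), two reads 2 h apart.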

| SMILES | Potency [1] | Potency [2] | Potency [3] | Potency [4] | Potency [5] | Potency [6] | Potency [7] |
| --- | --- | --- | --- | --- | --- | --- | --- |
| CCCN(CCc1ccccc1)C1CCc2c(O)cccc2C1 (stereo not given) | 5.01 µM (active) | 2 µM (active) | 1 µM (active) | 2.51 µM (active) | inactive | – | – |
| NC(=O)CC[C@H](N)C(=O)O | inactive | inactive | inactive | inactive | – | inactive | inactive |
| N[C@H](C(=O)O)[C@H]1C[C@@H]1C(=O)O | inactive | inactive | inactive | inactive | inactive | inactive | inactive |
| CN(C)C(=O)/N=N/C(=O)N(C)C | inactive | inactive | inactive | inactive | inactive | inactive | inactive |
| CCC1(O)CC2CN(CCc3c([nH]c4ccccc34)[C@@](C(=O)OC)(c3cc4c(cc3OC)N(C)C3[C@]45CCN4CC=C[C@@](CC)([C@@H](OC(C)=O)[C@]3(O)C(=O)OC)[C@H]45)C2)C1 (stereo not given in full) | 5.01 µM (active) | 0.398 µM (active) | 0.794 µM (active) | 2.82 µM (active) | – | inactive | inactive |
| CC(=O)[C@H]1CCC2C3CC=C4C[C@@H](OS(=O)(=O)O)CC[C@]4(C)C3CC[C@@]21C (stereo not given in full) | inactive | inactive | inactive | inactive | inactive | inactive | inactive |
| O=C1C2C=CC=CC2=NC(=S)N1CCN1CCC(=C(c2ccc(F)cc2)c2ccc(F)cc2)CC1 (stereo not given) | inactive | inactive | 10 µM (active) | – | – | inactive | – |
| O=C(O)C1=CCCN(CCON=C(c2ccccc2)c2ccccc2)C1 | inactive | inactive | 5.62 µM (active) | inactive | – | inactive | inactive |
| CN1C2CCC1CC(OC(c1ccccc1)c1ccccc1)C2 (stereo not given) | 7.08 µM (active) | 4.47 µM (active) | 1.41 µM (active) | 6.31 µM (active) | inactive | inactive | inactive |
| CCN1C(=O)C=CC1=O | inactive | inactive | inactive | inactive | – | inactive | inactive |
| C[N+](C)(C)CC=O | inactive | inactive | inactive | inactive | – | inactive | inactive |
| N[C@@H](Cc1ccc(F)cc1)C(=O)O | 17.8 µM (active) | inactive | 11.2 µM (active) | 12.6 µM (active) | inactive | inactive | – |
| C=CCN1CCc2c(cc(O)c(O)c2Br)[C@@H](c2ccccc2)C1 | 11.2 µM (active) | 8.91 µM (active) | 3.98 µM (active) | 7.08 µM (active) | – | inactive | inactive |
| CCCCS(=N)(=O)CC[C@H](N)C(=O)O (stereo not given in full) | inactive | inactive | 8.91 µM (active) | inactive | – | inactive | inactive |
| c1ccc(CN2CCC3(CCCc4ccccc43)CC2)cc1 | 12.6 µM (active) | 11.2 µM (active) | 4.47 µM (active) | 7.94 µM (active) | – | inactive | inactive |
| Nc1ccc(-c2nc3ccc(-c4nc5ccc(N)cc5[nH]4)cc3[nH]2)cc1 | 0.708 µM (active) | 1 µM (active) | 0.251 µM (active) | 0.794 µM (active) | 22.4 µM (active) | inactive | 8.91 µM (active) |

| SMILES | Potency [1] | Potency [2] | Potency [3] | Potency [4] | Potency [5] | Potency [6] | Potency [7] |
| --- | --- | --- | --- | --- | --- | --- | --- |
| NC(N)=[N+]1CCc2ccccc2C1 | inactive | inactive | inactive | inactive | inactive | inactive | inactive |
| CC(=O)/C(C)=N/O | inactive | inactive | inactive | inactive | – | inactive | inactive |
| CCN(c1nc(N)c(C(=O)N=C(N)N)nc1Cl)C(C)C | 11.2 µM (active) | inactive | 7.94 µM (active) | 11.2 µM (active) | inactive | – | inactive |
| C=CC[C@H](N)C(=O)O | inactive | inactive | inactive | inactive | inactive | inactive | inactive |
| CCCCC[C@H](CC(=O)NO)C(=O)N[C@H](C(=O)N1CCC[C@H]1CO)C(C)C | 1.58 µM (active) | 3.55 µM (active) | 2.51 µM (active) | 2.82 µM (active) | inactive | inactive | inactive |
| CN1CCN(c2nc3cc(C(F)(F)F)ccc3n3cccc23)CC1 | 11.2 µM (active) | 8.91 µM (active) | 5.62 µM (active) | 11.2 µM (active) | inactive | inactive | inactive |
| CN1CCCC1CCOC(C)(c1ccccc1)c1ccc(Cl)cc1 (stereo not given) | 11.2 µM (active) | 10 µM (active) | 2.51 µM (active) | 5.01 µM (active) | – | inactive | inactive |
| N=C(N)c1ccc(OCCCCCOc2ccc(C(=N)N)cc2)cc1 (tested in a mixture with another compound) | 0.199 µM (active) | 1 µM (active) | 0.355 µM (active) | 0.224 µM (active) | inactive | inactive | inactive |
| CN(C)S(=O)(=O)c1ccc2c(c1)/C(=C/c1cc3c([nH]1)CCCC3)C(=O)N2 | 3.55 µM (active) | 7.08 µM (active) | 3.55 µM (active) | 3.98 µM (active) | – | – | inactive |
| NC(=O)c1ccccc1 | inactive | inactive | inactive | inactive | – | inactive | inactive |
| Cc1cccc(C(=O)NCN2CCN(c3ccccc3C#N)CC2)c1 | inactive | inactive | – | inactive | – | inactive | inactive |
| COC(=O)[C@H](NC(=O)c1cc(-c2ccccc2)nc2ccccc12)c1ccccc1 | inactive | inactive | 12.6 µM (active) | – | – | inactive | inactive |
| Nc1ccc(N2C(=O)c3ccccc3C2=O)c(Cl)c1 | inactive | inactive | – | inactive | inactive | inactive | – |
| Cc1cc2c(cc1Cl)N(C(=O)Nc1ccnc3ccccc13)CC2 | inactive | inactive | – | inactive | – | inactive | inactive |
| [N-]=[N+]=Nc1ccc(C(=O)CSC[C@H](NC(=O)CC[C@H](N)C(=O)O)C(=O)NCC(=O)O)cc1 | inactive | inactive | – | inactive | 28.2 µM (active) | – | – |
| O=c1oc(Cl)c(Cl)c2ccccc12 | inactive | inactive | – | inactive | – | – | inactive |
